# Source: PubChem
# Sampled rows, rich in hits. Any-hit rate of the full collection: about 3.4%.
# ANO1 activ – activators or potentiators of mouse TMEM16A chloride channel; Q8BHY3; HEK293 TMEM16A/YFP-H148Q/I152L, iodide quench fluorescence; active compounds read low; B-score at 10 µM; actives 0.3% (n = 340,000); AID 623877;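 active = fluorescence-ratio B-score plate-corrected deviation score at least 3 library SD below zero, with starting fluorescence score within 5 deviations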;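 note: channel opened by trigger with iodide after compound preincubation; score built on the fluorescence ratio of max minus min over baseline; more negative score means more quench and so TMEM16A activation or potentiation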
# ANO1 block – blocks the mouse calcium-activated chloride channel TMEM16A; Q8BHY3; HEK293 TMEM16A/YFP iodide influx fluorescence, ionomycin; normalized B-score (activity score, 25-100; higher = stronger inhibition) at 10 µM; actives 1.2% (n = 310,000); AID 588511;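 active = ratio plate-corrected score three or more library SD toward inhibition, starting fluorescence score within five deviations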;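 note: score derived from kinetic fluorescence span divided by baseline fluorescence per well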
# NTR1 agonist – NTR1 (human) agonism; activation, % at 20 µM; NTR1-U2OS beta-arrestin-GFP spot imaging, agonist mode; actives 0.17% (n = 330,000); P30989;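 active = activation at or above 40% of the spot to cytoplasm intensity ratio, with at least 20 cells analyzed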;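 note: 0% = DMSO without peptide and 100% = 100 nM NTR1 peptide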
# MEKK2mut PB1 HTS – signal of MEK5 binding to mutant human MEKK2 PB1 domain | bead flow cytometry, Alexa488-MEK5 binding to MEKK2 mutant | percent response, % at 10 µM | actives 0.35% (n = 290,000) | AID 1530; in the data active = percent response above about 24%, passing the limit was not always enough
# MEKK2wt PB1 HTS – raises or lowers MEK5 binding to wildtype human MEKK2 PB1 domain; AID 1531; bead flow cytometry, Alexa488-MEK5 binding to MEKK2 WT; actives lie on both sides; actives 1.1% (n = 290,000); binding response (% of control), % at 10 µM; in the data active = binding response below about 67% or above about 130%
# MEKK3 PB1 HTS – raises or lowers MEK5 binding to the human MEKK3 PB1 domain; AID 1529; Q99759; bead-based flow cytometry, Alexa488-MEK5 binding to MEKK3; actives lie on both sides; 0 = blocked by unlabeled MEK5, 100 = vehicle; actives 1.4% (n = 290,000); binding response (% of control), % at 10 µM;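 active = binding response more than 3 SD above or below the average of its plate-row segment, actives on both sides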;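 note: Alexa488 bead fluorescence after subtracting the streptavidin-only scavenger bead signal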
# Target sequence (Q99759 whole entry, looked up, the tested form may be a part): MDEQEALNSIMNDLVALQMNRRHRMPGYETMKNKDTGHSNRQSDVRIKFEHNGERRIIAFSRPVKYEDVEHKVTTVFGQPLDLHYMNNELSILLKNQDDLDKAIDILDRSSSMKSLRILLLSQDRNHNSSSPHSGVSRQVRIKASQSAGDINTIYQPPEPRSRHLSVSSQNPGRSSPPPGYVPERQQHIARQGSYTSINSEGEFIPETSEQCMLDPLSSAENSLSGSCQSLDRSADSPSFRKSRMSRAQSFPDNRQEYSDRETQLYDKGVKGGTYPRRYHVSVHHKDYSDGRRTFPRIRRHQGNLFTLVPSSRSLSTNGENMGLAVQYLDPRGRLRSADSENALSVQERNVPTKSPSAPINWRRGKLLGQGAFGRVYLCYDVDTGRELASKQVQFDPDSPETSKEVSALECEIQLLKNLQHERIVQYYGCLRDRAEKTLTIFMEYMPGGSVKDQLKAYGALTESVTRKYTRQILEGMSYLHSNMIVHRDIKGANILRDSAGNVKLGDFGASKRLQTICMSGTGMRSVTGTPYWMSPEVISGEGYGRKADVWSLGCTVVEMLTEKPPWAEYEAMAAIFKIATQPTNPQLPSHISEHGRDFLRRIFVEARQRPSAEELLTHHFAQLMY
# TMEM16A reconf – reconfirmed blocker of mouse TMEM16A calcium-activated chloride channel; actives 39% (n = 2,300); inhibition, % at 10 µM; AID 652189; HEK293 TMEM16A/YFP-H148Q, iodide quench fluorescence; ionomycin added to raise cell calcium; shares compounds with ANO1 block;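 active = mean duplicate percent inhibition, scaled so buffer wells are 0 and the reference blocker 100, over three buffer SD above buffer mean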
# TMEM16A Ca cntr – alters calcium mobilization in TMEM16A HEK293 cells, counter-screen; shares compounds with ANO1 block; TMEM16A/YFP HEK293, Fluo4 calcium mobilization; calcium response (% of ionomycin), % at 10 µM; actives 2% (n = 2,300);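 active = duplicate-averaged calcium signal over 20% of the ionomycin maximum, relative to buffer baseline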;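 note: each well's signal is peak minus trough fluorescence divided by its pre-addition baseline; 0% = buffer wells and 100% = ionomycin wells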
# YFP-HEK293 quench – counter-screen for TMEM16A inhibitors: effect in parental YFP-HEK293 cells; shares compounds with ANO1 block; iodide YFP quench, ionomycin; YFP ratio F(max-min)/F0 at 10 µM; 2,300 tested, under 10 active; AID 652233;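 active = yellow fluorescent protein signal ratio exceeding the buffer control mean by over 5 SD of those controls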;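 note: ratio is mean of duplicate wells from kinetic YFP trace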
# ClC-1 inh – rat ClC-1 inhibition, TMEM16A specificity screen. shares compounds with ANO1 block. CHO ClC-1-YFP, iodide influx fluorescence quench; iodide control reads 0, buffer control 100. ratio percent, % at 10 µM. 2,300 tested, under 10 active. AID 652236;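 active = duplicate-mean ratio percent above the mean of iodide-only control wells, which defines zero, plus 5 of their SD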;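 note: higher percent means stronger block of ClC-1 iodide influx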
# An asterisk follows results filed as active; i = inactive; / = no result shown.
SMILES,ANO1 activ,ANO1 block,NTR1 agonist,MEKK2mut PB1 HTS,MEKK2wt PB1 HTS,MEKK3 PB1 HTS,TMEM16A reconf,TMEM16A Ca cntr,YFP-HEK293 quench,ClC-1 inh
Cc1ccc2nc(-c3cccc(N)c3)[nH]c2c1,i,i,-1,13,97,106,/,/,/,/
COc1ccc(C2c3[nH]c4ccccc4c3CCN2Cc2cccn2-c2ncccn2)cc1C (stereo unspecified),i,i,8,2,127,117,/,/,/,/
Cc1c(C(=O)N2CCC3(CC2)CC(=O)c2ccccc2O3)cccc1[N+](=O)[O-],i,i,4,/,/,/,/,/,/,/
Cc1ccc(Cl)cc1N1CCN(C(=O)C2CCC(=O)N(C3CCCCCC3)C2)CC1 (stereo unspecified),i,100*,3,0,100,102,18%*,i,-1.3,-16
Cn1nc(CC(=O)Nc2ccc3c(c2)OCCO3)c2ccccc2c1=O,i,25*,-1,4,104,107,i,i,-1,-12
COc1ccc(N2CCN(C(CNC(=O)C(=O)NCc3ccc4c(c3)OCO4)c3ccco3)CC2)cc1 (stereo unspecified),i,i,5,-4,99,103,/,/,/,/
COc1ccc(C)cc1NC(=O)CN1CCN(C/C=C/c2ccccc2)CC1,i,i,3,-9,96,78,/,/,/,/
Cc1cccc(NC(=O)c2ccc(C(=O)c3ccccc3)cc2)n1,i,100*,0,/,/,/,47%*,i,-0.95,-18
Cc1nc(C)c(CC(=O)N/N=C/c2ccc(O)cc2)c(=O)[nH]1,i,i,1,-2,101,106,/,/,/,/
O=C(COC(=O)CCNS(=O)(=O)c1cccc(C(F)(F)F)c1)NC(=O)NC1CCCCC1,i,25*,6,-7,92,90,24%*,i,-1.3,-10
O=C(CSc1ncccn1)n1c2c(c3ccccc31)CCCC2,i,i,8,5,103,108,/,/,/,/
Cc1cccc(NC(=O)c2ccc(Cl)c(S(=O)(=O)N3CCc4ccccc43)c2)n1,i,/,6,/,/,/,/,/,/,/
COc1ccc(CNC(=O)C2CCCN(S(=O)(=O)c3c(C)noc3/C=C/N(C)C)C2)cc1 (stereo unspecified),i,i,0,1,99,101,/,/,/,/
O=C(c1ccco1)N1N=C(c2ccco2)CC1c1ccc(Cl)cc1Cl (stereo unspecified),i,/,8,/,/,/,/,/,/,/
Cc1nc(CN(C)C(=O)c2cc(COc3ccc4ncccc4c3)on2)cs1,i,100*,-1,/,/,/,18%*,i,-1,-25
Cc1nn(-c2cc(N3CCCCCC3)ccc2[N+](=O)[O-])c(=O)c2ccccc12,i,i,9,0,98,105,/,/,/,/
CCOC(=O)COc1ccc(S(=O)(=O)Nc2ccc3c(c2)OCCO3)cc1,i,i,5,2,97,93,/,/,/,/
O=C(Nc1ccccc1)Nc1ccc(Cl)c(S(=O)(=O)N2CCOCC2)c1,i,100*,2,/,/,/,28%*,i,-0.91,-12
CC(=O)Nc1cccc(C(=O)NCCc2ccco2)c1,i,i,3,2,99,97,/,/,/,/
O=C(O)c1c(NC(=O)c2cccc3ccccc23)sc2c1CCC2,i,100*,1,-1,95,102,24%*,i,-1,-14
Cn1c(NC(=O)/C=C\c2ccccc2)cc(=O)n(C)c1=O,i,i,3,-2,99,103,/,/,/,/
COc1ccc(C2CC(C(F)(F)F)n3nc(C(=O)O)c(Cl)c3N2)cc1OC (stereo unspecified),i,i,-2,6,98,99,/,/,/,/
O=C(COc1cccc(Cl)c1)NNC(=S)Nc1ccccc1,i,i,-2,5,105,94,/,/,/,/
CCC1(C)C(Nc2c(C)cccc2C)=NC(=S)N1c1ccc(NC(C)=O)cc1 (stereo unspecified),i,i,-1,13,107,106,/,/,/,/
COc1cc2c(cc1NCc1ccccn1)oc1ccccc12,i,100*,2,6,111,107,i,i,-1,-13
SMILES,ANO1 activ,ANO1 block,NTR1 agonist,MEKK2mut PB1 HTS,MEKK2wt PB1 HTS,MEKK3 PB1 HTS,TMEM16A reconf,TMEM16A Ca cntr,YFP-HEK293 quench,ClC-1 inh
O=C1OC(c2ccc3c(c2)OCO3)=N/C1=C\c1ccc(C(=O)O)cc1,i,i,-1,0,92,105,/,/,/,/
Cc1ccccc1S(=O)(=O)N1[C@@H](c2ccc(F)cc2)C(C(=O)O)=CC[C@H]1c1ccc(Cl)cc1,i,100*,16,/,/,/,28%*,i,-1.3,-39
O=C(Nc1ccncc1)C1CCC(CNS(=O)(=O)c2cccc3nsnc23)CC1 (stereo unspecified),i,i,-1,-10,82,85,/,/,/,/
CCCCn1c(SCc2ccc(C(=O)OC)o2)nc2cc(S(N)(=O)=O)ccc21,i,25*,4,1,104,107,18%*,i,-1.1,-13
O=C(Nc1cccc2ccccc12)N1CCN(c2ncccn2)CC1,i,i,1,-11,89,90,/,/,/,/
COc1ccc(Oc2c(-c3ccc(O)cc3O)n[nH]c2C)cc1,i,i,0,-7,94,92,/,/,/,/
CCCn1c(CC)nc([N+](=O)[O-])c1Sc1ccc(F)cc1,i,25*,5,0,102,101,i,i,-0.95,-6
O=C(Nc1ccc(Br)cc1)c1ccc(F)c(S(=O)(=O)N2CCN(c3ccccn3)CC2)c1,i,25*,3,4,124,103,i,i,-1.1,-16
CC(=O)c1cccc(NS(=O)(=O)c2ccc(N/C=C\C(=O)c3ccc(F)cc3)cc2)c1,i,100*,5,9,105,109,32%*,i,-1.1,-26
CCOC(=O)C(CSCC(=O)c1ccc(Cl)cc1)NC(=O)OC(C)(C)C (stereo unspecified),i,100*,2,1,99,96,i,i,-1,-4
CCCNS(=O)(=O)c1cc2c(cc1Br)CCN2C(=O)CC,i,/,/,/,/,/,/,/,/,/
CCCOc1ccc(Cn2cnc3ccccc32)cc1,i,25*,0,1,102,101,17%*,i,-1,-10
